D1 antagonist – blocks dopamine activation of the human D1 receptor | 3.2% of 360,000 active | AID 504652 | HEK293 TREx D1 cells, calcium flux, dopamine EC80; hits give low values | activity change, negative = inhibition, % at 10 µM; in the data active = activity change below about -30%; also: % is scaled to controls: 0 for no effect and ±100 for the full control effect
Target sequence (P21728 whole entry, looked up): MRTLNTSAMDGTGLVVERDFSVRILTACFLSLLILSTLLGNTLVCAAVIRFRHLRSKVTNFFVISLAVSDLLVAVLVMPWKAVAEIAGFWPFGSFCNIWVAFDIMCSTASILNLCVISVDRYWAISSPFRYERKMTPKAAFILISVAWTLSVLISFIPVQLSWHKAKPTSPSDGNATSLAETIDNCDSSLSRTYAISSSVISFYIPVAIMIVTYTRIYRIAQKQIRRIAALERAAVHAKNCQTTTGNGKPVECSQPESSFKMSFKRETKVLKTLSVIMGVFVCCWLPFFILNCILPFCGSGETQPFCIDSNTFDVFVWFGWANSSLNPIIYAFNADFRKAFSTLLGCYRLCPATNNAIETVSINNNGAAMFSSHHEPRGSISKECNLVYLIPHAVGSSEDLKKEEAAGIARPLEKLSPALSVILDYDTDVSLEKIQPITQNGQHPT
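Calcium flux readout: force-coupled, inducible Hek293 Trex D1 line, cells induced overnight at 30 C with tetracycline, dye-loaded 30–90 min at RT. Antagonism scored against EC80 dopamine challenge given 180 s after compound.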
TRHR PAM – allosterically enhances the human TRH receptor | P34981 | TRHR cells, fluo-8 calcium fluorescence, EC20 TRH enhancement | enhancement, % at 2 µM | 0.66% of 360,000 active | AID 493056; in the data active = enhancement above about 30%; also: 0% is about no effect
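Enhancer read-out: after compound pinning and an initial kinetic agonist-mode read, an EC20 of TRH (10 nM final) was injected and fluo-8 calcium signal (Ex 480/Em 530) followed at 1 s/cycle for 100 cycles in TRHR-expressing cells.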
TRHR agonist – activates the human TRH receptor. P34981. TRHR cells, calcium flux fluo-8, FDSS agonist mode. activation, % at 2 µM. 0.18% of 360,000 active. AID 493084; also: 0% is about no effect
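Read-out: compound-evoked intracellular calcium rise in TRHR cells, fluo-8 dye, kinetic FDSS fluorescence at 1 s/cycle following a 10-cycle baseline. Cells cultured overnight before dye loading (30 min–1.5 h, RT).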
D1 potentiator – potentiators of human D1 dopamine receptor; P21728; HEK293 TREx D1 cells, calcium flux, dopamine EC20 potentiation; potentiation, % at 10 µM; 0.036% of 360,000 active; AID 504651; in the data active = potentiation above about 30%; also: 0% is about no effect
D1 ag – activates the human D1 dopamine receptor | P21728 | HEK293 T-REx D1 cells, calcium flux, agonist mode | activation, % at 2 µM | 1% of 360,000 active; also: 0% is about no effect
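Agonism was scored from calcium flux recorded over 180 s (1 read/s) after pintool compound addition, following a 10-cycle baseline. Cells were inducible force-coupled HEK293 TREx D1, plated overnight at 30 C and loaded with no-wash calcium dye.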
* = called active by the depositor; . = not tested or not shown. Sampled rows, rich in hits. Any-hit rate of the full collection: about 4.6%. Rule as the data show it, unless noted: active = activation above about 30%; inactive = the rest.

SMILES | D1 antagonist | TRHR PAM | TRHR agonist | D1 potentiator | D1 ag
COc1ccc(C(=O)O)cc1S(=O)(=O)Nc1ccc(C)cc1 | -70* | 4 | -1 | -10 | 3
Cc1ccc2nc(/C(C#N)=C/c3ccc(-c4ccc(F)cc4F)o3)[nH]c2c1 | 1 | -4 | 52* | 8 | 219*
CC(Sc1nnc(N)s1)C(=O)Nc1nccs1 (centres undefined) | -11 | -1 | 0 | -3 | 1
Cn1c(=O)c2c(nc(Oc3ccccc3Cl)n2Cc2ccc(C#N)cc2)n(C)c1=O | 11 | 0 | 1 | 11 | -1
c1ccc(Nc2nc3ccccc3o2)cc1 | 3 | 3 | 1 | -2 | -1
CC(=O)c1c(C)oc2c(Br)cc(NS(=O)(=O)c3ccc(Br)cc3)cc12 | -47* | -1 | 0 | -8 | 4
O=C(NCCN1CCOCC1)c1ccc(/C=C2\Sc3ccccc3N(Cc3ccccc3F)C2=O)cc1 | -12 | 2 | 0 | 0 | 8
CCOC(=O)N1CCC(N2Cc3cccc(C(=O)Nc4ccc(F)cc4)c3C2=O)CC1 | -53* | -2 | 0 | -2 | 0
COc1ccc(N2CCN(C(=O)CCc3c(C)nc4cc(-c5ccc(Cl)cc5)nn4c3C)CC2)cc1 | -39* | 0 | 0 | -7 | 1
C=CCOc1ccc(/C=N/N2C(=O)C(CC(=O)Nc3ccc(F)cc3F)SC2=NC)cc1 (centres undefined) | -49* | 1 | 3 | -6 | 14
Cc1ccc(-c2c(C#N)c(N)n3c(nc4ccccc43)c2C#N)cc1 | -39* | -6 | 4 | -15 | 23
CCOc1ccc(CNc2nc3nc(C)c(Cc4ccccc4)c(=O)n3[nH]2)cc1 | 2 | -4 | 0 | 0 | -2
CCCCC(=O)Nc1ccnc(-c2cccnc2)n1 | -86* | 1 | 0 | -2 | 220*
O=[N+]([O-])c1cn(-c2nc(-c3ccco3)cc(C(F)(F)F)n2)cn1 | . | -3 | 1 | -1 | 62*
NC(N)=NN=C1CCC(c2ccccc2)CC1 (centres undefined) | 7 | 21 | 1 | 37* | 2
Cc1cc(=O)oc2cc(NC(=O)C(C)N3C(=O)C4CCCCC4C3=O)ccc12 (centres undefined) | -43* | 4 | 0 | -3 | 2
Cc1oc(-c2ccccc2F)nc1CS(=O)(=O)CC(=O)NCCc1ccc(Cl)cc1 | -10 | 1 | 0 | -4 | 14
CC1=NN(C(=O)c2ccccc2-n2cccc2)C(O)(C(F)(F)F)C1 (centres undefined) | -50* | 6 | 0 | -6 | 1
CCOCCCNC(=O)c1ccc2c(=O)n(CCc3ccccc3)c(=O)[nH]c2c1 | -39* | -1 | 0 | -1 | 0
Cc1ccc2nc(-c3cccc(NC(=O)c4cccc5ccccc45)c3)oc2c1 | -10 | 2 | 1 | -2 | 2
Cc1c(CN2CCN(CC(C)(C)C)C(CCO)C2)[nH]c2ccccc12 (centres undefined) | 21 | 20 | 1 | -2 | 3
COc1cc(NC(=S)N2CCN(C/C=C/c3ccccc3)CC2)cc(OC)c1 | -3 | -2 | 0 | 2 | 3
Cc1nn(CCc2nn[nH]n2)c2nc(-c3ccc(C4CCCCC4)cc3)cc(C(F)(F)F)c12 | -46* | -6 | -1 | -6 | 9
COC(=O)c1sc(N)c(C(=O)OC)c1COC(=O)CNS(=O)(=O)c1cccc(C#N)c1 | -33* | 9 | 0 | 6 | 1
Cc1ccc(S(=O)(=O)Nc2cc3c(cc2C)n(C)c(=O)c(=O)n3C)c(C)c1 | -95* | -7 | 0 | -7 | 1
SMILES | D1 antagonist | TRHR PAM | TRHR agonist | D1 potentiator | D1 ag
Cc1csc(NC(=O)c2cc3c(s2)-c2ccccc2OC3)n1 | -9 | 3 | 0 | 3 | 3
CCCc1nc2oc3ccccc3c(=O)c2c(=O)n1-c1ccc(C)cc1 | 6 | -3 | 12 | 1 | 37*
COc1ccccc1NS(=O)(=O)c1ccc(C(=O)NCC(c2ccccc2OC)N(C)C)cc1 (centres undefined) | -1 | 3 | 0 | -5 | 2
COc1ccc(C(=O)C2CCN(CC(=O)Nc3ccc(OC)cc3OC)CC2)cc1 | -17 | 1 | 0 | -2 | 0
COc1cccc(/C=N/NC(=O)c2[nH]c(C)c(C(=O)N/N=C/c3cccc(OC)c3O)c2C)c1O | -77* | -4 | 1 | -7 | 0
COc1ccc([C@@H]2CC(=O)c3c(O)cc(O)cc3O2)cc1O | -15 | -1 | 0 | -1 | -2
COc1ccc(CCC(=O)N2CCc3c([nH]c4ccccc34)C2c2ccc(F)cc2)cc1 (centres undefined) | -5 | 4 | 0 | -4 | 5
CCn1c(N2CCN(C(=S)NCCc3ccccc3)CC2)nc2ccccc21 | -36* | -10 | 2 | -9 | 1
COc1ccc(-c2nc(CSCC(=O)NCCc3ccc(C)cc3)c(C)o2)cc1OC | -1 | -4 | 1 | 2 | 0
COc1ccc2c(c1)CC(C(=O)NCCN1CCN(c3cccc(Cl)c3)CC1)CO2 (centres undefined) | -47* | -4 | 0 | -2 | 24
C=CCNc1ncnc2c1[nH]c1ccccc12 | -1 | 3 | -1 | -4 | 7
COc1ccc(OC)c(/C=C2/Sc3ccccc3C2=O)c1 | -2 | 3 | 66* | 8 | 312*
Cc1cc(N2CCC(C(=O)Nc3ccc(F)cc3C)CC2)n2nc(C)c(-c3ccc(Cl)cc3)c2n1 | 1 | -8 | 0 | -2 | 0
COc1cccc(C2CC(c3cccs3)=NN2S(C)(=O)=O)c1 (centres undefined) | -2 | -2 | -2 | 0 | 3
O=C(Nc1nc2ccc(F)cc2s1)c1nc(S(=O)(=O)Cc2ccccc2)ncc1Cl | -9 | -4 | 0 | -1 | -1
O=C1c2ccccc2-c2onc3ccc(NCCCn4ccnc4)c1c23 | -14 | 2 | 112* | 4 | 208*
O=C1CSC(c2ccc(Cl)cc2Cl)N1c1ccccn1 (centres undefined) | 0 | -9 | -1 | 30* | 1
COc1ccccc1NC(=O)COC(=O)Cc1cccs1 | -18 | 0 | -1 | -4 | 1
CCOC(=O)c1c(C)[nH]c(C)c1S(=O)(=O)N1CCCC(C(=O)NCc2ccc(N(C)C)cc2)C1 (centres undefined) | -31* | -2 | 0 | -4 | 3
COc1ccc(S(=O)(=O)N2CCC(n3c(C)nc4cccnc43)CC2)cc1Cl | -34* | -2 | 2 | -4 | 15
Cc1cc(=O)n(CC(=O)Nc2ccc([N+](=O)[O-])cc2)c(-n2nc(C)cc2C)n1 | . | -7 | 0 | -2 | -3
CCc1ccc(NS(=O)(=O)c2cc(OC)ccc2OC)cc1 | 1 | -6 | -1 | -6 | 17
COc1cccc(CNC(=O)COC(=O)/C(C#N)=C/c2ccc(N(C)C)cc2)c1 | -17 | 1 | 13 | . | 74*

Screening results deposited in PubChem BioAssay by National Center for Advancing Translational Sciences (NCATS).
